Here are results for 27 molecules from PubChem BioAssay AID738 (SRMLSC, 2007).

The campaign covered roughly 98,000 compounds. About 4,900 (5%) were called active. No stated cut-off is given here; in the data, active means inhibition above about 30%; inactive means the rest. Many of the other results were omitted from the sample, so actives are more common in it than they were.

A short description of the experiment: yeast control strain growth suppression – counter-screen for post-Golgi transport modulator project, primary screen (AID 738). The conditions noted are these: efflux-deficient yeast background strain, growth absorbance A615, 16 h; at 10 µM; stronger effect = higher value.
Broadly, the inhibition is the relative decrease from the control value, in per cent. In the case of `NC(=O)COc1ccc(/C=N/NC(=O)C2CCCN2S(=O)(=O)c2ccc(Cl)cc2)cc1` (configuration not stated), the inhibition was 18.9% (inactive).

On to `O=C(COc1ccc(Cl)cc1)N1CCN(c2cccc(C(F)(F)F)c2)CC1`, for which the inhibition is 27.6% (inactive).

With `O=c1c2ccccc2c(-c2ccc(Br)cc2)nn1Cc1ccccc1`, the inhibition was 12% (inactive).

As to `CCCCSc1[nH]c(=O)c(C(=O)OCC)cc1C#N`, the inhibition was -5.6% (inactive).

With `COc1ccc(C(=O)NC(=S)NNC(=O)CCc2ccccc2)cc1`, the inhibition is 31.5% (active).

Regarding `Cc1[nH]nc(-c2ccc(OCc3cnn(-c4ccccc4)c3)cc2O)c1Oc1ccc(Cl)cc1`, the inhibition was 0% (inactive).

Regarding `COc1ccc(N2CCN(Cc3ccc(Br)s3)CC2)cc1`, the inhibition is 1.68% (inactive).

`CCC(c1nnnn1Cc1ccco1)N(CCc1ccccc1)Cc1cc2ccc(OC)cc2[nH]c1=O` (configuration not stated): the inhibition was 5.86% (inactive).

As to `COCCNc1nc(-n2nc(C)cc2C)nc2sc3c(c12)CCCC3`, the inhibition was 31.4% (active).

Consider `C=CCNc1cnn(-c2ccc(C)cc2)c(=O)c1Cl`, for which the inhibition was 8.21% (inactive).

Consider `Cc1cc(C)c2nc(NC(=O)c3ccc4c(c3)OCO4)sc2c1`, for which the inhibition was 21.3% (inactive).

In the case of `O=C(CSc1nnc(-c2ccco2)n1Cc1ccccc1)NC(=O)NCc1ccco1`, the inhibition is -1.05% (inactive).

For `CC(Cc1cccs1)NC(=O)NC1CCCCC1` (configuration not stated), the inhibition is 4.21% (inactive).

In the case of `CSc1ccc(C#N)cc1NC(=O)c1ccc(Cl)cc1`, the inhibition was -4.75% (inactive).

Regarding `CCN(Cc1cc2cc(C)ccc2[nH]c1=O)S(=O)(=O)c1ccccc1`, the inhibition is 32.2% (active).

`CCCCCCC(=O)Nc1nc(C)c(-c2csc(Nc3cc(Cl)ccc3OC)n2)s1`: the inhibition is 0.3% (inactive).

As to `O=C(c1cc(-c2cccc(O)c2)on1)N1CCc2ccccc2C1`, the inhibition is 41% (active).

In the case of `c1ccc(CSc2nnc(-c3ccco3)c(-c3ccco3)n2)cc1`, the inhibition was 21.3% (inactive).

For the molecule `CCCCOc1ccc(C(C)(O)CCN2CCOCC2)cc1` (configuration not stated), the inhibition is 12.6% (inactive).

`COc1cc(OC)c(C(=O)NC2CC(C)(C)NC(C)(C)C2)cc1OC`: the inhibition is -5.38% (inactive).

Consider `CC1=NN(C(=O)Cc2ccc(C)cc2)C(O)(c2cccnc2)C1` (configuration not stated), for which the inhibition was 4.82% (inactive).

Turning to `Cc1ccc(C(=O)Nc2c(C#N)c(C)c(C)n2Cc2ccccc2)cc1`, the inhibition was 17.1% (inactive).

`O=S(=O)(c1cnccc1N1CCN(/N=C/c2ccc(Br)cc2)CC1)N1CCCCC1`: the inhibition is -4.38% (inactive).

For `CCOC(=O)c1cnc(SC)nc1Sc1ccc(Cl)cc1Cl`, the inhibition is 3.77% (inactive).

With `COc1ccccc1NC(=O)COc1ccc(C(=O)OCC(=O)N(C(C)C)C(C)C)cc1OC`, the inhibition is 13.2% (inactive).

Turning to `CCCCC(CCC(=O)Nc1ccc(C(=O)OCC)cc1)C(=O)O` (configuration not stated), the inhibition was -4.81% (inactive).

For the molecule `Cc1cc(-c2ccccc2)n2nc(C)c(-c3ccccc3)c2n1`, the inhibition was 0.91% (inactive).
